PubChem BioAssay (Tox21)
Inconclusive results are not listed. The source made the active and inactive calls. Unless noted, the call rests on the fitted dose curve; in most records, active means well fitted curve in the direction sought with a large enough effect in the repeat runs; inconclusive means weak or mixed curves; inactive means no such curve, though single readings can be large; an effect the other way counts as inactive or inconclusive.

Experiments:
[1] = qHTS assay to identify small molecule agonists of the hypoxia (HIF-1) signaling pathway - cell viability counter screen (AID 1224844; calls by dose curve; further: nearly all actives have a fitted effect of over 50% in size; further: potency means the concentration at half of the fitted maximal effect)
Method in brief: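 Cytotoxicity measured by CellTiter-Glo ATP luminescence in the wells also read for beta-lactamase signal. Cells were HRE-bla ME-180 (2,000/well, 0.5% dialyzed FBS), exposed to compounds for 17 h at 37C.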

[2] = qHTS assay to identify small molecule agonists of the hypoxia (HIF-1) signaling pathway (AID 1224846; active means well fitted activation curve with a large enough effect in the signal ratio in the repeat runs, not every such curve was filed as active; the % refers to the signal ratio)
Method in brief: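 Compounds added to ME-180 cells carrying hypoxia-response-element beta-lactamase reporter (0.5% dialyzed FBS, 5 h preplating), 17 h at 37C; agonist activity detected by CCF4-AM B/G FRET read-out.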

[3] = qHTS assay to identify small molecule agonists of H2AX - cell viability counter screen (AID 1224847; calls by dose curve; further: nearly all actives have a fitted effect of over 30% in size; further: potency means the concentration at half of the fitted maximal effect)
Method in brief: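 Cells plated first: CHO-K1, 1000 per well in 10% FBS medium, incubated overnight at 37C. Then 15-point compound titration added (final DMSO 0.76%) for 3 hr. Finally CellTiter-Glo added and luminescence read.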

[4] = qHTS RealTime-Glo MT Cell Viability Assay in HepG2 cells - 24 hour (AID 1224867); further: nearly all actives have a fitted effect of over 50% in size; further: potency means the concentration at half of the fitted maximal effect
Method in brief: (§1)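 HepG2 cells were seeded at 600 cells/well together with NanoLuc luciferase and a cell-permeant prosubstrate, preincubated 5 h at 37 C/5% CO2, then pin-dosed with compounds in DMSO. Nonlytic luminescence from viable cells was read at each time point.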

[5] = A CellTox Green Cytotoxicity Assay to monitor cytotoxicity in HEK293 cells - 0 hour (AID 1224869); further: nearly all actives have a fitted effect of over 50% in size
Method in brief: (§2)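 Fluorescence from a DNA-binding dye excluded by viable cells was measured repeatedly in the same HEK293 wells (600 cells/well) during continuous compound exposure at 37 C. Each assay gives one read point: 0, 8, 16, 24, 32 or 40 h.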

[6] = qHTS RealTime-Glo MT Cell Viability Assay in HepG2 cells - 40 hour (AID 1224870); further: nearly all actives have a fitted effect of over 50% in size; further: potency means the concentration at half of the fitted maximal effect
Method in brief: (§3)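 HepG2 cells (600/well) mixed with RealTime-Glo MT reagent, settled 5 h at 37 C/5% CO2 before compound addition. Nonlytic NanoLuc luminescence from viable-cell prosubstrate reduction read repeatedly during 40 h treatment at 37 C.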

[7] = qHTS RealTime-Glo MT Cell Viability Assay in HEK293 cells - 16 hour (AID 1224872); further: nearly all actives have a fitted effect of over 50% in size; further: potency means the concentration at half of the fitted maximal effect
Method in brief: (§4)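 HEK293 cells were seeded at 600 cells/well together with NanoLuc luciferase and cell-permeant prosubstrate, preincubated 5 h at 37 C/5% CO2, then given compound in DMSO by pintool. Luminescence from viable-cell prosubstrate reduction was read repeatedly over 40 h.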

[8] = qHTS RealTime-Glo MT Cell Viability Assay in HepG2 cells - 8 hour (AID 1224873); further: nearly all actives have a fitted effect of over 55% in size; further: potency means the concentration at half of the fitted maximal effect
Method in brief: as §3

[9] = A CellTox Green Cytotoxicity Assay to monitor cytotoxicity in HepG2 cells - 16 hour (AID 1224876); further: nearly all actives have a fitted effect of over 45% in size; further: potency means the concentration at half of the fitted maximal effect
Method in brief: (§5)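 Real-time cytotoxicity: fluorescence of a cell-impermeant cyanine dye binding DNA of dead HepG2 cells, measured repeatedly (0–40 h) during compound exposure at 37 C. Cells seeded 600/well with reagent, dosed after 5 h.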

[10] = qHTS RealTime-Glo MT Cell Viability Assay in HepG2 cells - 32 hour (AID 1224877); further: nearly all actives have a fitted effect of over 55% in size; further: potency means the concentration at half of the fitted maximal effect
Method in brief: as §1

[11] = qHTS RealTime-Glo MT Cell Viability Assay in HEK293 cells - 0 hour (AID 1224880); further: top concentration of the series differs between compounds; nearly all actives have a fitted effect of over 45% in size
Method in brief: (§6)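 Luminescence, which tracks viable cell number through reduction of the prosubstrate to a NanoLuc substrate, was read over continuous 37 C culture. Cells (600/well) were premixed with reagent and rested 5 h before 23 nL of compound in DMSO was pinned.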

[12] = qHTS assay to identify small molecule agonists of H2AX (AID 1224845; active means well fitted activation curve with a large enough effect in the signal ratio in the repeat runs, not every such curve was filed as active; the % refers to the signal ratio; further: potency means the concentration at half of the fitted maximal effect)
Method in brief: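 Wild-type CHO-K1 cells, plated overnight, exposed 3hr at 37C to 15 concentrations (0.76% DMSO final). Lysed, then HTRF anti-pH2AX (S139) cryptate and anti-H2AX-d2 antibodies, 24 hr room temperature; 665/620 nm emission read.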

[13] = A CellTox Green Cytotoxicity Assay to monitor cytotoxicity in HEK293 cells - 40 hour (AID 1224871); further: nearly all actives have a fitted effect of over 45% in size; further: potency means the concentration at half of the fitted maximal effect
Method in brief: as §2

[14] = A CellTox Green Cytotoxicity Assay to monitor cytotoxicity in HEK293 cells - 24 hour (AID 1224875); further: nearly all actives have a fitted effect of over 45% in size; further: potency means the concentration at half of the fitted maximal effect
Method in brief: as §2

[15] = A CellTox Green Cytotoxicity Assay to monitor cytotoxicity in HepG2 cells - 24 hour (AID 1224878); further: nearly all actives have a fitted effect of over 45% in size; further: potency means the concentration at half of the fitted maximal effect
Method in brief: as §5

[16] = A CellTox Green Cytotoxicity Assay to monitor cytotoxicity in HepG2 cells - 40 hour (AID 1224879); further: nearly all actives have a fitted effect of over 40% in size; further: potency means the concentration at half of the fitted maximal effect
Method in brief: as §5

[17] = qHTS RealTime-Glo MT Cell Viability Assay in HEK293 cells - 32 hour (AID 1224868); further: nearly all actives have a fitted effect of over 50% in size; further: potency means the concentration at half of the fitted maximal effect
Method in brief: as §4

[18] = qHTS RealTime-Glo MT Cell Viability Assay in HEK293 cells - 40 hour (AID 1224874); settings: RealTime-Glo luminescence; max response: stronger effect = lower value; further: nearly all actives have a fitted effect of over 50% in size; further: potency means the concentration at half of the fitted maximal effect
Method in brief: as §6

[19] = qHTS assay to identify small molecule antagonists of the estrogen related receptor (ERR) signaling pathway from Tox21 library (AID 1224848); further: nearly all actives have a fitted effect of over 50% in size; further: potency means the concentration at half of the fitted maximal effect
Method in brief: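 Quantitative high-throughput format: ERR reporter cells (2,000/well) pre-incubated 6 h, treated 18 h at 37 C with compounds in DMSO alongside positive and negative controls, then read by ONE-Glo luminescence.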

[20] = qHTS assay to identify small molecule agonists of the estrogen related receptor (ERR) signaling pathway from Tox21 library (AID 1224849; calls by dose curve; further: nearly all actives have a fitted effect of over 15% in size); settings: ERR reporter cell line, ONE-Glo luciferase, 18 h; at 92.4 µM (top of the series) unless noted
Method in brief: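 Luminescent agonist read-out (One-Glo, 30-minute room-temperature incubation) following 18-hour compound treatment at 37 C of the ERR cell line, which had been plated 6 hours before dosing.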
On the % scale 0 is the no-effect control and ±100 the full control effect.

O=[N+]([O-])c1cc(Cl)c(Cl)c(Cl)c1Cl
inactive: Potency [1] | Potency [2] | Potency [3] | Potency [4] | Potency [5] | Potency [6] | Potency [7] | Potency [8] | Potency [9] | Potency [10] | Potency [11]

CCOC(=O)/C=C(C)/C=C/C=C(C)/C=C/c1c(C)cc(OC)c(C)c1C
inactive: Potency [1] | Potency [12] | Potency [4] | Potency [5] | Potency [6] | Potency [13] | Potency [7] | Potency [8] | Potency [14] | Potency [9] | Potency [10] | Potency [15] | Potency [16] | Potency [11]

CC(C)(C)CC(C)(C)c1ccc(O)c(Cc2ccc(Cl)cc2Cl)c1
active: Potency [1] 9.52 µM | Potency [12] 19.6 µM | Potency [3] 15.6 µM | Potency [17] 21.3 µM | Potency [13] 23.9 µM | Potency [7] 21.3 µM | Potency [18] 23.9 µM | Potency [14] 26.8 µM
inactive: Potency [5] | Potency [11]

CCCCCCCCCCCCCCCC(=O)OC[C@H](O)[C@H]1OC(=O)C(O)=C1O
active: Potency [1] 54.9 µM
inactive: Potency [3] | Potency [4] | Potency [17] | Potency [5] | Potency [6] | Potency [7] | Potency [8] | max response [18] -4.9% | Potency [9] | Potency [15] | Potency [16]

CC(C)CCCCCCCCCCCCCCC(=O)O
inactive: Potency [4] | Potency [6] | Potency [13] | Potency [7] | Potency [8] | Potency [14] | Potency [9] | Potency [15] | Potency [16] | Potency [11]
active: Potency [1] 17.4 µM | Potency [3] 1.6 µM

O=C(Nc1cccc(C(F)(F)F)c1)c1cc(Br)cc(Br)c1O
inactive: Potency [5] | Potency [8] | Potency [14] | Potency [9]
active: Potency [1] 19.5 µM | Potency [3] 16 µM | Potency [17] 4.36 µM | Potency [6] 21.9 µM | Potency [18] 3.89 µM | Potency [15] 19.5 µM | Potency [16] 19.5 µM

CCCCCCCC[P+](CCCCCCCC)(CCCCCCCC)CCCCCCCC
active: Potency [1] 3.45 µM | Potency [3] 7.95 µM | Potency [19] 0.108 µM | Potency [4] 13.7 µM | Potency [17] 0.434 µM | Potency [6] 10.9 µM | Potency [13] 6.87 µM | Potency [7] 4.87 µM | Potency [8] 17.3 µM | Potency [18] 0.194 µM | Potency [14] 4.87 µM | Potency [9] 12.2 µM | Potency [10] 12.2 µM | Potency [15] 9.71 µM | Potency [16] 10.9 µM
inactive: activity change, positive = activation [20] -78.2% | Potency [5]

CC1=C(C(=O)OC(C)C)C(c2cccc([N+](=O)[O-])c2)C(C(=O)OC2CN(C(c3ccccc3)c3ccccc3)C2)=C(N)N1 (stereo not given)
active: Potency [1] 6.74 µM | Potency [3] 55.2 µM | Potency [19] 26.6 µM | Potency [4] 21.3 µM | Potency [6] 23.9 µM | Potency [16] 23.9 µM
inactive: activity change, positive = activation [20] -68.1% [at 42.5 µM] | Potency [5] | Potency [13] | Potency [14] | Potency [11]

Nc1ccc(N)c2ccccc12
active: Potency [1] 24.5 µM | Potency [3] 101 µM | Potency [19] 27.3 µM | Potency [7] 54.9 µM | Potency [15] 54.9 µM | Potency [16] 54.9 µM
inactive: Potency [5] | Potency [14] | Potency [11]

CN(C)c1ccc(C2(c3ccc(N(C)C)cc3)OC(=O)c3cc(N(C)C)ccc32)cc1
inactive: Potency [1] | Potency [3] | Potency [19] | Potency [17] | Potency [5] | Potency [7] | max response [18] -1.22% | Potency [14] | Potency [9] | Potency [16] | Potency [11]

CCCCCCCC[N+](CCCCCCCC)(CCCCCCCC)CCCCCCCC
inactive: Potency [5]
active: Potency [1] 13.8 µM | Potency [3] 17.9 µM | Potency [19] 0.768 µM | Potency [4] 24.5 µM | Potency [17] 6.15 µM | Potency [6] 24.5 µM | Potency [13] 19.5 µM | Potency [7] 7.75 µM | Potency [8] 24.5 µM | Potency [18] 2.18 µM | Potency [14] 15.5 µM | Potency [9] 24.5 µM | Potency [10] 24.5 µM | Potency [15] 19.5 µM | Potency [16] 24.5 µM

CC(=O)N1CCN(c2ccc(OC[C@H]3CO[C@](Cn4ccnc4)(c4ccc(Cl)cc4Cl)O3)cc2)CC1
inactive: activity change, positive = activation [20] -79.4%
active: Potency [1] 49 µM | Potency [3] 101 µM | Potency [19] 12.2 µM | Potency [4] 49 µM | Potency [17] 24.5 µM | Potency [6] 54.9 µM | Potency [13] 49 µM | Potency [7] 21.9 µM | Potency [8] 49 µM | Potency [18] 21.9 µM | Potency [14] 43.6 µM | Potency [10] 49 µM | Potency [16] 54.9 µM

NC(=O)C1(N2CCCCC2)CCN(CCCN2c3ccccc3CCc3ccc(Cl)cc32)CC1
inactive: Potency [11]
active: Potency [1] 21.3 µM | Potency [3] 55.2 µM | Potency [4] 23.9 µM | Potency [6] 23.9 µM | Potency [13] 26.8 µM | Potency [7] 21.3 µM | Potency [18] 21.3 µM | Potency [9] 26.8 µM | Potency [10] 23.9 µM | Potency [15] 23.9 µM | Potency [16] 23.9 µM
